# Results taken from ChEMBL document CHEMBL4513216, “Probing the Open Global Health Chemical Diversity Library for Multistage-Active Starting Points for Next-Generation Antimalarials” (ACS Infect Dis, 2020).
# The campaign covered roughly 69,000 compounds. About 8,600 (12%) showed an effect of 50% or more. The list comes from a sample in which strong results are over-represented; it also holds similar structures and randomly drawn compounds.
# System: Plasmodium berghei
# Assay: Screen against P. berghei liver stage (PbLuc), transformed with Luciferase, at 10uM
# Assay type: functional, HepG2
# Details: tested at 10 uM
row,SMILES,INHIBITION [%]
1,CC(Cn1cncc1-c1cnn(C2CCCCC2)c1)N1CCCCC1 (stereo not given),-1.9
2,COCCn1ccc(=O)c(OCC(=O)Nc2cccc(Cl)c2)c1C,-21.2
3,CCNC(c1ccc(C(C)C)cc1)c1cccnc1 (stereo not given),8.64
4,Cc1occc1-c1nc(NC2CCCC2)ncc1-c1ccccn1,62.9
5,COCc1cccc(CNCc2c(C)nn(C)c2N(C)C)c1,44.3
6,CC(C)(C)CN1CCCC12CCN(S(=O)(=O)c1ccccc1)C2 (stereo not given),78.8
7,Nc1nccc(N2CCCC(CO)(CCOc3ccccc3)C2)n1 (stereo not given),86.8
8,COc1ccc(C[C@H]2CN(C3CCOCC3)CC[C@H]2OCC2CC2)cc1,-24.5
9,CCCS(=O)(=O)N1C[C@@H](Oc2ncccc2F)[C@H]2OCCC[C@H]21,30.3
10,CCCNC(=O)CCC(=O)N1CCC(c2noc3cc(F)ccc23)CC1,21.8
11,CCN(Cc1ccoc1)C(=O)c1ccc(C)c(S(N)(=O)=O)c1,-2.97
12,CN(C)C1CCCN(C(=O)NCc2ccccc2-n2cccn2)C1 (stereo not given),21.5
13,CCN1CC(CN(C)Cc2nc(-c3ccc(F)cc3F)oc2C)CC1=O (stereo not given),26.5
14,Cc1cnc(C)c(N2CCC(c3nnc(CN(C)C)n3C3CC3)CC2)n1,77.8
15,O=C([C@H]1CN(Cc2ccc(F)cc2)C[C@H]2OCC[C@@H]12)N1CCCO1,24.9
16,Cc1ccc2c(n1)N(CCN(C)C)CCN(C(=O)c1ccoc1)C2,48.6
17,COCCN(CCOC)C(=O)c1c[nH]nc1-c1cccc(F)c1,-3.24
18,CN1CCC2(CCN(C(=O)c3cccnc3)C2)C1 (stereo not given),12.2
19,Cc1ccc(CCCC(=O)N2CCC(CS(N)(=O)=O)CC2)s1,-0.554
20,CCc1c(C)nc2n(c1=O)CC(C(=O)Nc1ncccc1C)CS2 (stereo not given),-0.621
21,CC(CS(C)(=O)=O)N(C(=O)c1ccc(Cl)s1)C1CC1 (stereo not given),52.1
22,CCC[C@@H]1CN(Cc2cc(OC)c3c(c2)OCO3)C[C@H]1C(=O)O,39.4
23,CCn1cc(CN2CCN(CC(O)c3ccc(C)cc3C)CC2)cn1 (stereo not given),5.11
24,Cc1c(COC(C)C)cccc1NC(=O)N1CCCC(CO)C1 (stereo not given),49.1
25,COC(=O)CNC(=O)c1c(-n2cnnn2)sc2c1CCCC2,-5.59
26,CCc1nnc2n1CCN(Cc1ccc3c(c1)OCCO3)C2,18.9
27,CO[C@@H]1CCN(S(=O)(=O)N(C)C)[C@@H]2CN(Cc3cccnc3)C[C@@H]21,36.2
28,Cc1ccc(-c2c(-c3ccccc3)ncn2CCCN2CCOCC2)o1,20.1
29,Cn1cnnc1SC1CCc2ccccc2NC1=O (stereo not given),34.3
30,Cc1c[nH]c(CN2CCCCC2CCn2cccn2)c(C)c1=O (stereo not given),51.8
